The text below walks through data of PubChem BioAssay (NCATS).

A short description of test [1]: qHTS profiling of the MIPE4 collection as inhibitors of Plasmodium falciparum (3D7) proliferation (AID 743344).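 Further: scaled between DMSO vehicle wells and 0.29 µM artemisinin as full inhibition.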 The following applies: P. falciparum 3D7 in erythrocytes, SYBR Green DNA fluorescence, 72 h; at 5.51 µM (top of the series) unless noted. In a few lines: (§1)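 Erythrocytes infected with P. falciparum (0.3% parasitemia, 2.5% hematocrit) incubated with compounds 72 h at 37 C, 5% CO2. Lysis with saponin/Triton buffer containing SYBR Green I, overnight at room temperature in the dark; DNA fluorescence (485/535 nm) normalised to 0.29 uM artemisinin and DMSO.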
(Quantitative high-throughput screening tests each substance at several concentrations.)

Test [2] is described as follows: qHTS profiling of the MIPE4 collection as inhibitors of Plasmodium falciparum (DD2) proliferation (AID 743345). The following applies: P. falciparum Dd2 in erythrocytes, SYBR Green DNA, 72 h; at 5.51 µM (top of the series) unless noted. Put shortly:
as §1

Test [3] in a line: qHTS profiling of the MIPE4 collection as inhibitors of Plasmodium falciparum (DD2) proliferation (Rep 2) (AID 743346). As to conditions: P. falciparum Dd2 in erythrocytes, SYBR Green DNA, 72 h; at 5.51 µM (top of the series) unless noted. In a few lines:
as §1

A short description of test [4]: qHTS profiling of the MIPE4 collection as inhibitors of Plasmodium falciparum (HB3) proliferation (AID 743347).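 Further: plate controls were DMSO vehicle wells for no effect and artemisinin wells for full effect.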 As to conditions: P. falciparum HB3 in erythrocytes, SYBR Green DNA, 72 h; at 5.51 µM (top of the series) unless noted. In a few lines: as §1
The target in test [5] is Glutathione peroxidase 1 (Homo sapiens) (UniProt P07203). The experiment in a line: Primary qHTS Assay for Inhibitors of Recombinant Selenoprotein Glutathione Peroxidase 1 (GPX1) (AID 1845191; active means well fitted inhibition curve with a large enough effect; further: on the % scale 0 is the no-effect control and ±100 the full control effect; nearly all actives have a fitted effect of over 65% in size). The following applies: outcome: dose series up to 48.8 µM unless noted. In a few lines: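 GR-coupled assay: compounds preincubated 30 min at room temperature with GPX1, then reaction started with CHP; final 10 nM GPX1, 1 mM GSH, 0.5 mM CHP, 0.5 mM NADPH, 100 nM GR, 0.01% BSA, pH 7.5 Tris buffer. NADPH fluorescence (340/450 nm) read at 0 and 15 min.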
Sequence of Glutathione peroxidase 1 (Homo sapiens) (P07203 whole entry, looked up): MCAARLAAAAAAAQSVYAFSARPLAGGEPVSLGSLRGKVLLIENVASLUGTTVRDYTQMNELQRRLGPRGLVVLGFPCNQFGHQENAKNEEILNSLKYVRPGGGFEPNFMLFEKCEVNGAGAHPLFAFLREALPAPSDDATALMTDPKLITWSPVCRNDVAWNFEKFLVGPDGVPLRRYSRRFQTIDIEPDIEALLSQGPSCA

Test [6] deals with Phospholipid hydroperoxide glutathione peroxidase GPX4 (Homo sapiens) (UniProt P36969). The experiment in a line: Primary qHTS Assay for Inhibitors of Recombinant Selenoprotein Glutathione Peroxidase 4 (GPX4) (AID 1845192; active means well fitted inhibition curve with a large enough effect; further: nearly all actives have a fitted effect of over 65% in size). The following applies: outcome: dose series up to 50 µM unless noted. Put shortly: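 GR-coupled assay: recombinant GPX4 preincubated 30 min with compound at room temperature; final 200 nM GPX4, 1 mM GSH, 0.5 mM cumene hydroperoxide, 0.5 mM NADPH, 100 nM GR, 0.01% BSA, pH 7.5 Tris. NADPH fluorescence (340/450 nm) read at 0 and 15 min.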
Sequence of Phospholipid hydroperoxide glutathione peroxidase GPX4 (Homo sapiens) (P36969 whole entry, looked up): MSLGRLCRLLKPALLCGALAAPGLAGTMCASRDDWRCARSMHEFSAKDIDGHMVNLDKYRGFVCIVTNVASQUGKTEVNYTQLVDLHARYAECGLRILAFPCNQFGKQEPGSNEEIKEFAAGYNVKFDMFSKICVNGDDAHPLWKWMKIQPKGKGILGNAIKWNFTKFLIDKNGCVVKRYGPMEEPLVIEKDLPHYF

Results filed as inconclusive are left out. Active and inactive are the calls of the source. Unless noted, how the calls were made is not given here.

In test [1], `NC[C@@H]1O[C@H](O[C@H]2[C@H](O)[C@H](O[C@H]3[C@@H](O)[C@H](N)C[C@H](N)[C@H]3O[C@H]3O[C@H](CN)[C@H](O)[C@H](O)[C@H]3N)O[C@@H]2CO)[C@@H](N)[C@@H](O)[C@@H]1O` had a parasite growth, % of DMSO control of 98.8%. Besides, the parasite growth remaining, % of DMSO control (lower = more inhibition) in test [2] came out at 101%. In test [3], this compound registered a parasite growth, % of control (lower = inhibition) of 77.1%. Moreover, the growth, % of control in test [4] amounted to 77.3%. In addition, in test [5], the activity, negative = inhibition is -26.7% [at 4.49 µM] (inactive).
For the compound `CCC(=O)O[C@@H]1CC(=O)O[C@H](C)C/C=C/C=C/[C@@H](O)[C@H](C)C[C@H](CC=O)[C@H](OC2O[C@H](C)[C@@H](O[C@H]3C[C@@](C)(O)[C@@H](OC(=O)CC)[C@H](C)O3)[C@H](N(C)C)[C@H]2O)[C@H]1OC` (some centres not stated), the outcome in test [5] and in test [6] was inactive.
